# Results filed as inconclusive are left out. Entries that show only a call come without a potency. Active and inactive are the calls of the source. The call rests on the fitted dose curve; in most records, active means well fitted inhibition curve with a large enough effect; inconclusive means small, poorly fitted or top-dose-only effect; inactive means flat fitted curve, though single readings scatter.
# Biological target: Ubiquitin carboxyl-terminal hydrolase 1 (Homo sapiens) (UniProt O94782)
# Experiment: Inhibitors of USP1/UAF1: Pilot qHTS (AID 504865); further: nearly all actives have a fitted effect of over 35% in size
# Conditions: purified USP1/UAF1, Ub-rhodamine cleavage fluorescence; series mostly up to 114 µM
# In short: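 Enzyme-free wells gave the negative control, while test wells held 1nM USP1/UAF1 preincubated with compound for 15 min at room temperature. Ub-Rho at 150nM final started the reaction, and fluorescence at 480/540 nm was recorded kinetically.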
# Potency means the concentration at half of the fitted maximal effect.
# Ubiquitin carboxyl-terminal hydrolase 1 (Homo sapiens), sequence (O94782 whole entry, looked up): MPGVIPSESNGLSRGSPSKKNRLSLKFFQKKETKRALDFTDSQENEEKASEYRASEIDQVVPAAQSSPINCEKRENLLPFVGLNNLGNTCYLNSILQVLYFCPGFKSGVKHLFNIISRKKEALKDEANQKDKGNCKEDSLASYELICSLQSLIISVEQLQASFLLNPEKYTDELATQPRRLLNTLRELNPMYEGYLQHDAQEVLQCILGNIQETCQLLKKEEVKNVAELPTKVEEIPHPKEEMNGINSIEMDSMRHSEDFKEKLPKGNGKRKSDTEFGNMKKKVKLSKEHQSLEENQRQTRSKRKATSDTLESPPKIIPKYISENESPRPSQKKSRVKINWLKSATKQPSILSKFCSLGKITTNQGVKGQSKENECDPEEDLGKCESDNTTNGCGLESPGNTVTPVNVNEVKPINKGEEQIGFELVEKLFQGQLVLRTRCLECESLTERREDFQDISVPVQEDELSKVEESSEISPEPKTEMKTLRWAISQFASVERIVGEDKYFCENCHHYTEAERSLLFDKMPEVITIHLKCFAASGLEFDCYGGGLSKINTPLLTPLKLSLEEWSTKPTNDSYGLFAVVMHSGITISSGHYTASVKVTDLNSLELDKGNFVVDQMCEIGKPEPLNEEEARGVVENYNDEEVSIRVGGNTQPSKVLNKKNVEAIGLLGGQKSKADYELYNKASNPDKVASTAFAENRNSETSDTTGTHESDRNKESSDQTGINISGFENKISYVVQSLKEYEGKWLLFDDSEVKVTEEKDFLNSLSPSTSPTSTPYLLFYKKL
row,Structure (SMILES),Potency
1,CC(=O)Oc1cc(C)c(OC(C)=O)c2ccccc12,inactive
2,Nc1ncnc2c1ncn2[C@@H]1O[C@H](COP(=O)(O)OP(=O)(O)OP(=O)(O)O)[C@@H](O)[C@H]1O,inactive
3,CC[N+](C)(C)Cc1ccccc1Br,inactive
4,CCCCCCCCCCCCCCCC(=O)OCC(COC(=O)CCCCCCCCCCCCCCC)OC(=O)CCCCCCCCCCCCCCC,inactive
5,CCCCCCCCCCCC[n+]1ccc2ccccc2c1,89.1 µM (active)
6,Nc1c(Br)cc(Br)cc1CNC1CCC(O)CC1 (configuration not stated),inactive
7,Nc1c(N=Nc2ccc(-c3ccc(N=Nc4cc(S(=O)(=O)O)c5ccccc5c4N)cc3)cc2)cc(S(=O)(=O)O)c2ccccc12,15.8 µM (active)
8,NC(=O)c1ncn(C2OC(CO)C(O)C2O)n1 (configuration not stated),inactive
9,CCCCCCOc1ccc(C(=N)N(CCCC)CCCC)c2ccccc12,39.8 µM (active)
10,CC1(C)S[C@@H]2[C@H](NC(=O)[C@@H](NC(=O)N3CCNC3=O)c3ccccc3)C(=O)N2[C@H]1C(=O)O,inactive
11,CC1(C)S[C@@H]2[C@H](NC(=O)Cc3ccccc3)C(=O)N2[C@H]1C(=O)O,inactive
12,COC(C(=O)C(O)C(C)O)C1Cc2cc3cc(OC4CC(OC5CC(O)C(O)C(C)O5)C(O)C(C)O4)c(C)c(O)c3c(O)c2C(=O)C1OC1CC(OC2CC(OC3CC(C)(O)C(O)C(C)O3)C(O)C(C)O2)C(O)C(C)O1 (configuration not stated),inactive
13,Cc1ccccc1OCC(O)CNCCOc1ccc(C(N)=O)cc1 (configuration not stated),inactive
14,Cc1c(C)c2c(c(C)c1O)CC[C@@](C)(CCC[C@@H](C)CCC[C@@H](C)CCCC(C)C)O2,inactive
15,CN1Cc2c(N)cccc2C(c2ccccc2)C1 (configuration not stated),inactive
16,CCCCCCCCCCCCCC[n+]1ccc(C)cc1,56.2 µM (active)
17,CCCCC(C)(O)C/C=C/[C@H]1[C@H](O)CC(=O)[C@@H]1CCCCCCC(=O)OC (some centres not stated),inactive
18,CO[C@H](C(=O)[C@@H](O)[C@@H](C)O)C1Cc2cc3cc(O[C@H]4C[C@@H](O[C@H]5C[C@@H](O)[C@H](O)[C@@H](C)O5)[C@@H](O)[C@@H](C)O4)c(C)c(O)c3c(O)c2C(=O)[C@H]1O[C@H]1C[C@@H](O[C@H]2C[C@@H](O[C@H]3C[C@](C)(O)[C@H](O)[C@@H](C)O3)[C@H](O)[C@@H](C)O2)[C@H](O)[C@@H](C)O1 (some centres not stated),inactive
19,C=C1C(=CC=C2CCC[C@@]3(C)[C@@H]2CC[C@H]3[C@H](C)CCCC(C)C)C[C@@H](O)C[C@@H]1O,22.4 µM (active)

row,Structure (SMILES),Potency
1,CC(=O)Oc1c(C)cc(OCC(O)CNC(C)C)c(C)c1C (configuration not stated),inactive
2,O=C(O)c1cc(O)c2c(c1)[O][Bi][O]2,inactive
3,NC1C2CN(c3nc4c(cc3F)c(=O)c(C(=O)O)cn4-c3ccc(F)cc3F)CC12 (configuration not stated),inactive
4,CCCC(=O)Nc1ncnc2c1ncn2C1OC2COP(=O)(O)OC2C1OC(=O)CCC (configuration not stated),inactive
5,C[C@]12CCC(=O)C=C1CC[C@@H]1[C@@H]2[C@@H](O)C[C@@]2(C)[C@H]1CC[C@]2(O)C(=O)COP(=O)(O)O,inactive
6,C#CCOc1ccc2c(C)cc(=O)oc2c1,inactive
7,COC(=O)CCC(=O)CN,inactive
8,COCC(=O)Nc1cc(Sc2ccccc2)ccc1N=C(NC(=O)OC)NC(=O)OC,inactive
9,CCN(CC)Cc1cc(Nc2ccnc3cc(Cl)ccc23)ccc1O,inactive
10,CC1=C(/C=C/C(C)=C/C=C/C(C)=C/C=C/C=C(C)/C=C/C=C(C)/C=C/C2=C(C)CCCC2(C)C)C(C)(C)CCC1,inactive
11,C[C@@H]1CCC2[C@@H](C)[C@@H](O)O[C@@H]3O[C@@]4(C)CC[C@@H]1[C@@]23OO4 (some centres not stated),inactive
12,Clc1cc(Cl)c(OCC#CI)cc1Cl,inactive
13,CC(C(=O)O)c1ccc(N2Cc3ccccc3C2=O)cc1 (configuration not stated),inactive
14,CCCCCCC(O)C/C=C/CCCCCCCC(=O)O (configuration not stated),inactive
15,O=C1C(=O)c2ncccc2-c2cccnc21,50.1 µM (active)
16,O=S(=O)(O)c1ccc2c(N=Nc3ccc(S(=O)(=O)O)c4ccccc34)c(O)c(S(=O)(=O)O)cc2c1,17.8 µM (active)
17,CCC(=O)NCCC1CCc2ccc3c(c21)CCO3 (configuration not stated),inactive
18,O=S(=O)(O)c1cc(O)c2c(N=Nc3ccc(Nc4ccccc4)c4c(S(=O)(=O)O)cccc34)cc(S(=O)(=O)O)cc2c1,11.2 µM (active)

# Reference: PubChem BioAssay (NCATS)
